Rows were chosen to be rich in hits. Some 3.2% of all compounds tested hit in one or more screens of this group.
MEKK3 PB1 HTS = modulators (inhibitors or enhancers) of MEK5 binding to human MEKK3 PB1 domain; bead-based flow cytometry, Alexa488-MEK5 binding to MEKK3; actives lie on both sides; 0 = blocked by unlabeled MEK5, 100 = vehicle; binding response (% of control), % at 10 µM; actives 1.4% (n = 290,000); Q99759;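 active = binding response more than 3 SD above or below the average of its plate-row segment, actives on both sides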;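 note: Alexa488 bead fluorescence after subtracting the streptavidin-only scavenger bead signal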
Target sequence (Q99759 whole entry, looked up, the tested form may be a part): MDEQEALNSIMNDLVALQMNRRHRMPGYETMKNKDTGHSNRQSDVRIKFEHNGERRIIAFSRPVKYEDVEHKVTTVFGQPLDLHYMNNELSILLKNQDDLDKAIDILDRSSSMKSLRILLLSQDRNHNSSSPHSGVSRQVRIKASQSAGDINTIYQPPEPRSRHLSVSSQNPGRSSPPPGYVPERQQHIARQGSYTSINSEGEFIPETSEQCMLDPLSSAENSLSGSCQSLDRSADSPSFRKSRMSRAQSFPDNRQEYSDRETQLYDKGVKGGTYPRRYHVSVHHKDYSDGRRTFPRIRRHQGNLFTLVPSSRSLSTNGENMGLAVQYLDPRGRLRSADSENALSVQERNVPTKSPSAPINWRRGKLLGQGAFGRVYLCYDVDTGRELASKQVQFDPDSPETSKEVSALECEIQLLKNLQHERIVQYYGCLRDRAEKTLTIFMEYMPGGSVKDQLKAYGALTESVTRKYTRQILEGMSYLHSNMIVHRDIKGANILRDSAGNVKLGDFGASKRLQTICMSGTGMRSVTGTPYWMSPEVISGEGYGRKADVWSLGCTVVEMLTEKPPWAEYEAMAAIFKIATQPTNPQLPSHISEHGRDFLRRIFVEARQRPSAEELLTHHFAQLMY
MEKK2mut PB1 HTS = signal of MEK5 binding to mutant human MEKK2 PB1 domain; actives 0.35% (n = 290,000); percent response, % at 10 µM; bead flow cytometry, Alexa488-MEK5 binding to MEKK2 mutant; in the data active = percent response above about 24%, passing the limit was not always enough
MEKK2wt PB1 HTS = raises or lowers MEK5 binding to wildtype human MEKK2 PB1 domain; bead flow cytometry, Alexa488-MEK5 binding to MEKK2 WT; actives lie on both sides; Q9Y2U5; actives 1.1% (n = 290,000); binding response (% of control), % at 10 µM; in the data active = binding response below about 67% or above about 130%
NRP1-CendR mod = NRP-1/CendR interaction modulation | inhibition, % at 25 µM | actives 0.85% (n = 360,000) | AID 602438 | FAM-RPARPAR peptide binding to NRP-1, fluorescence polarization;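 active = inhibition or corrected inhibition above about 18%, plus a signal ratio from 0.5 to 1.5, limit read from the data, passing the limit was not always enough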
SKN-1 inh = C. elegans SKN-1 inhibition. actives 0.49% (n = 360,000). inhibition, % at 21.8 µM. C. elegans VP596 Pgst-4::GFP/RFP ratio, acrylamide-induced, 24 h;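 active = interference check ratio from 0.5 to 1.5 plus GFP to RFP signal ratio inhibition reaching or exceeding a fixed threshold, cut at about 30% in these data, passing the limit was not always enough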
MEKK2wt confirm = raises or lowers MEK5 binding to wildtype human MEKK2, retest; AID 1892; shares compounds with MEKK3 PB1 HTS; actives 2.4% (n = 5,900); bead flow cytometry, Alexa488-MEK5 binding to MEKK2 WT; actives lie on both sides; binding response (% of control), % at 10 µM; in the data active = binding response below about 16% or above about 210%; inactive = in between
MEKK2mut confirm = signal of MEK5 binding to mutant human MEKK2, retest; shares compounds with MEKK3 PB1 HTS; bead flow cytometry, Alexa488-MEK5 binding to MEKK2 mutant; percent response, % at 10 µM; actives 2% (n = 5,900); AID 1893; in the data active = percent response mostly above about 71%, no sharp cut-off; inactive = mostly below about 38%;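 note: higher means compound restores mutant binding toward wildtype level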
MEKK3-MEK5 inh = confirmation of inhibitors of MEK5 binding to human MEKK3; shares compounds with MEKK3 PB1 HTS; actives 1.8% (n = 5,900); AID 1894; binding response (% of control), % at 10 µM; bead flow cytometry, Alexa488-MEK5 binding to MEKK3; active compounds read low;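 active = binding response below 72% of control, or above a set upper limit, though filed actives all read lower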;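 note: 100% = DMSO only wells and 0% = binding blocked by excess unlabeled MEK5; lower values mean stronger disruption of MEK5 binding to MEKK3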
Starred values were filed as active, the others as inactive; nt = no result shown; [ ] = dose if it differs, or a comment.

SMILES | MEKK3 PB1 HTS | MEKK2mut PB1 HTS | MEKK2wt PB1 HTS | NRP1-CendR mod | SKN-1 inh | MEKK2wt confirm | MEKK2mut confirm | MEKK3-MEK5 inh
CC(/C=C/c1ccccc1)=N/NC(=O)c1nc2nc(C)cc(C)n2n1 | 130* | 1 | 117 | 6 | -13 | 97 | 0 | 100
COc1ccc(/C=C2\SC(=O)N(CCC(=O)Nc3ccccc3)C2=O)cc1OC | 89 | -2 | 90 | -11 | -3 | nt | nt | nt
CC(C)(C(=O)N1CCC1(C)C(=O)NS(=O)(=O)c1cccc(Cl)c1)c1ccccc1 (stereo not drawn) | nt | nt | nt | -10 | 19 | nt | nt | nt
CCCn1c(-c2cccc([N+](=O)[O-])c2)nc2c1c(=O)[nH]c(=O)n2Cc1ccccc1 | 70*[inhibitor] | -2 | 97 | -10 | 11 | 105 | 12 | 109
C[C@H]1CN([C@@H](C)CO)C(=O)CCCn2nncc2CO[C@@H]1CN(C)S(=O)(=O)c1ccc(-c2ccccc2)cc1 | nt | nt | nt | 4 | -3 | nt | nt | nt
O=C(Nc1ccccc1)C(=O)Nc1ccc2c(c1)N(C(=O)C1CC1)CCC2 | nt | nt | nt | 0 | 6 | nt | nt | nt
CCc1ccc(NC(=O)CSc2nnc(-c3ccco3)o2)cc1 | 100 | 3 | 100 | 6 | 8 | nt | nt | nt
Cc1nc2ccccc2n1-c1ccccc1 | 108 | 11 | 112 | -6 | 5 | nt | nt | nt
CC1=C(C(=O)N(C(C)C)C(C)C)CC(CC(=O)NC2CCCC2)C(=O)N1Cc1ccc(F)cc1 (stereo not drawn) | nt | nt | nt | 6 | 3 | nt | nt | nt
CC(C)CC1NC(=O)N(CC(=O)Nc2ccccc2-c2ccccc2)C1=O (stereo not drawn) | 98 | -15 | 88 | -7 | 0 | nt | nt | nt
Cc1ccccc1S(=O)(=O)NC(=O)C1(C)CCN1C(=O)C1(c2ccccc2)CC1 (stereo not drawn) | nt | nt | nt | -8 | 8 | nt | nt | nt
CC(=O)Nc1ccccc1C(=O)C(=O)Nc1cccc(C(=O)NCc2ccc(C)cc2)c1 | 134* | 1 | 108 | nt | nt | 96 | -2 | 100
Cc1ccccc1N(C(=O)c1csnn1)C(C(=O)NC(C)(C)C)c1ccncc1 (stereo not drawn) | 80 | -4 | 89 | 12 | 3 | nt | nt | nt
N#C/C(=N\Nc1ccc(Cl)c(Cl)c1)C(=O)C1CC1 | 45*[inhibitor] | -8 | 45*[inhibitor] | 3 | -12 | 94 | -2 | 99
CCC/C=C/c1ccc(CN2C(CC(C)C)C(=O)N(Cc3cn(Cc4ccco4)nn3)CCS2(=O)=O)cc1 (stereo not drawn) | nt | nt | nt | -5 | 2 | nt | nt | nt
CN(C)CCCNc1cc(C(C)(C)C)nc2c(-c3ccc(Cl)cc3)cnn12 | 102 | 35 | 190* | 5 | 41* | 250* | 89* | 112
Cc1ccc(Oc2cc([N+](=O)[O-])cc3c2C(=O)Nc2ccccc2O3)cc1 | 130* | -2 | 94 | -70 | 15 | 95 | -4 | 100
COc1ccc(C(CCNC(C)c2ccccc2)C(C)C)cc1 (stereo not drawn) | 103 | 10 | 118 | -1 | -6 | nt | nt | nt
CNC[C@H]1OCc2ccccc2-c2ccccc2C(=O)N([C@H](C)CO)C[C@H]1C | nt | nt | nt | 8 | 12 | nt | nt | nt
C=C(C)CN=c1scc(C)n1/N=C/c1ccco1 | 77*[inhibitor] | -9 | 85 | -1 | 14 | 73 | -11 | 73
O=C(Nc1cccc(Cl)c1)c1cccc(Oc2ccc([N+](=O)[O-])cc2Cl)c1 | 103 | 9 | 17*[inhibitor] | 23 | -1 | 131 | 12 | 107
COc1ccc(C2NCCc3c2[nH]c2ccccc32)cc1COc1ccc(F)cc1 (stereo not drawn) | 62*[inhibitor] | 2 | 140* | 11 | 0 | 205 | 69 | 114
NC(c1csc(Nc2ccc(C(=O)c3ccccc3)cc2)n1)C1CCCCC1 (stereo not drawn) | nt | nt | nt | -2 | -6 | nt | nt | nt
COC(=O)c1ccc(C(=O)Nc2ccc3c(c2)C(=O)NC3=O)cc1 | 60*[inhibitor] | -5 | 69*[inhibitor] | -13 | 0 | 79 | -11 | 83
CC(C)(C)OC(=O)NN1CC(=O)N2Cc3[nH]c4ccccc4c3C[C@H]2C1=O | 98 | 4 | 101 | 3 | 4 | nt | nt | nt
SMILES | MEKK3 PB1 HTS | MEKK2mut PB1 HTS | MEKK2wt PB1 HTS | NRP1-CendR mod | SKN-1 inh | MEKK2wt confirm | MEKK2mut confirm | MEKK3-MEK5 inh
COc1ccc(-c2nc(-c3ccncc3)no2)cc1 | 97 | -2 | 97 | 11 | 17 | nt | nt | nt
CCOC(=O)c1ccc2c(c1)nc(SCC(=O)c1cc3ccccc3o1)n2CC | 73*[inhibitor] | -51 | 55*[inhibitor] | -2 | 52* | 98 | -3 | 100
Cc1ccc2nc(Cl)c(C3CC(c4cccs4)=NN3C(=O)CCC(=O)O)cc2c1 (stereo not drawn) | 139* | -1 | 103 | 2 | 11 | 86 | 0 | 90
NCCNc1ccc(C(=O)N2c3ccccc3Sc3ccccc32)cc1[N+](=O)[O-] | 114 | 37* | 182* | 2 | 14 | 167 | 48 | 111
COc1ccc(CN2C(=O)c3ccccc3C2c2nnnn2C(C)C)cc1OC (stereo not drawn) | nt | nt | nt | 3 | -6 | nt | nt | nt
Nc1nc2c(nnn2C2CC(O)C(CO)O2)c(=O)[nH]1 (stereo not drawn) | nt | nt | nt | 10 | 12 | nt | nt | nt
C[C@@H]1CN([C@H](C)CO)C(=O)c2cccc(NC(=O)c3ccncc3)c2O[C@@H]1CN(C)Cc1ccc(C(=O)O)cc1 | nt | nt | nt | -2 | -3 | nt | nt | nt
COc1cc(O)c(C(CC(=O)N2CCCC(C)C2)c2ccc(N(C)C)cc2)c(OC)c1 (stereo not drawn) | 127 | 2 | 158* | 16 | -7 | 103 | 0 | 101
CN(c1c[nH]c(=O)[nH]c1=O)C1CCCCC1 | 69*[inhibitor] | -13 | 72 | -2 | -6 | 102 | 0 | 99
CCOC(=O)c1cnc2ccccc2c1NCCO | 87 | -3 | 99 | -6 | -6 | nt | nt | nt
C[C@@H]1CCCCO[C@H](CN(C)C(=O)Nc2ccc(F)cc2)[C@@H](C)CN([C@H](C)CO)C(=O)c2cc(N(C)C)ccc2O1 | nt | nt | nt | -6 | 15 | nt | nt | nt
